The list is not random: actives were taken first. Their share in the collection is about 19%.
HT1080-NT tox: qHTS for induction of synthetic lethality in tumor cells producing 2HG: qHTS for the HT-1080-NT fibrosarcoma cell line; HT-1080-NT fibrosarcoma viability, CellTiter-Glo ATP luminescence, 48 h; Potency, µM (doses to about 46.1 µM), usual class: cytotoxic; 360,000 compounds, 1.6% hits; AID 686970, 2013;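 also: NT is the 2HG producing partner of a matched IDH1 knockdown line; nearly all actives have a fitted effect of over 55% in size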
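Luminescent CellTiter-Glo readout after 48 hours of compound exposure at 37 degrees C defined viability of HT-1080-NT cells. Activity was normalized to DMSO wells and cell-free media wells; concentration-response curves were fitted and assigned curve classes.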
HT1080 IDH1KD tx: qHTS for induction of synthetic lethality in tumor cells producing 2HG: qHTS for the HT-1080-IDH1KD cell line; AID 686971, 2013; 360,000 compounds, 2% hits; Potency, µM (titrated, usually from 46.1 µM), usual class: cytotoxic; HT-1080 IDH1 knockdown viability, ATP luminescence, 48 h
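Luminescent ATP read-out (CellTiter-Glo, 10 min at room temperature) after 48 h compound exposure at 37 °C gave viability of IDH1-knockdown HT-1080 cells. Activity was normalised to DMSO and cell-free wells, then fitted as concentration-response curves.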
IL-1B inflam inh: qHTS for Inhibitors of Inflammasome Signaling: IL-1-beta AlphaLISA Primary Screen | THP-1 LPS/ATP IL-1B secretion, AlphaLISA, 16 h; stronger effect = lower value | activity change, % at 57.5 µM | 360,000 compounds, 4.7% hits; in the data active = activity change below about -50%; inconclusive = mostly about -30% to -49%
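Secreted IL-1B measured by AlphaLISA bead assay after 16 h compound exposure of THP-1 cells; compounds (final up to 57.5 uM) added 1 h before LPS (250 ng/mL) and ATP (1.25 mM) stimulation; lower signal means less secretion.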
TDP1 cell CPT: qHTS for Inhibitors of human tyrosyl-DNA phosphodiesterase 1 (TDP1): qHTS in cells in presence of CPT; 420,000 compounds, 12% hits; AID 686979, 2013; Potency, µM (highest dose often 46.2 µM), most hits filed as inhibitors; chicken DT40 Tdp1-/-;hTDP1 cells + 20 nM CPT, ATP luminescence, 48 h; also: nearly all actives have a fitted effect of over 55% in size
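Cell growth measured by CellTiter-Glo luminescence after a minimum 48 h, 37 C compound exposure with 20 nM CPT in Tdp1-knockout DT40 cells stably expressing hTDP1, seeded 400/well; qHTS titration format.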
TDP1 cell noCPT: qHTS for Inhibitors of human tyrosyl-DNA phosphodiesterase 1 (TDP1): qHTS in cells in absence of CPT; DT40 Tdp1-/- hTDP1 cells, no CPT, ATP luminescence, 48 h; Potency, µM (doses to about 46.2 µM), hits mostly inhibitors; 420,000 compounds, 15% hits; AID 686978, 2013; also: nearly all actives have a fitted effect of over 55% in size
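Camptothecin absent (DMSO only). Human TDP1-complemented DT40 knockout cells, 400 cells/well, 37 °C for minimum 48 hr; ATP measured via CellTiter-Glo, 30 min dark incubation, luminescence.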
Hits are given with their value; – = inactive; ? = inconclusive; · = not tested or not shown; [ ] = remark or other dose. Unless noted, calls follow the shape of the dose curve; as a rule, active = well fitted curve in the direction sought with a large enough effect; inconclusive = small, poorly fitted or top-dose-only effect, or another doubt; inactive = no such curve, though single readings can be large; an effect the other way counts as inactive or inconclusive.

SMILES	HT1080-NT tox	HT1080 IDH1KD tx	IL-1B inflam inh	TDP1 cell CPT	TDP1 cell noCPT
COc1ccc(C2=C(C)C(=O)N(Cc3ccc(C(=O)NC(C)c4ccccc4)cc3)S2(=O)=O)cc1 (stereo not drawn)	·	·	·	–	–
CCC(OCC(O)CN1CCN(CCN2C(=O)c3cccc4cccc(c34)C2=O)CC1)c1ccccc1 (stereo not drawn)	–	–	-92	10µM	6.5µM
Cc1nc2nc[nH]n2c(=O)c1CCC(=O)Nc1ccc(F)cc1	·	·	·	–	–
Cc1ccc(C)c(S(=O)(=O)N2CCN(C(=O)Cc3ccc(S(=O)(=O)N4CCOCC4)s3)CC2)c1	–	–	–	?	?
O=C(CCCOc1ccc(Cl)cc1Cl)N/N=C\C1CCCCC1	–	–	-50.5	–	–
Cc1cc(C)c(S(=O)(=O)c2ccccc2C)c(OCC(C)(C)C)n1	–	–	–	10.3µM	9.2µM
COc1ccc(CCNC(=O)c2ccc3c(c2)N(Cc2ccccc2F)C(=O)c2ccccc2S3(=O)=O)cc1OC	·	·	·	16µM	10µM
CCCCN(CC)CCCNC(=O)c1ccc2c(c1)N(Cc1ccc(C)cc1)C(=O)c1ccccc1S2	·	·	·	5.8µM	5.2µM
Cc1cc(=O)c(C(=O)Nc2cccc(C(=O)NC3CC3)c2)nn1-c1ccccc1Cl	–	–	-54	–	–
Clc1ccc2[nH]c3c(c2c1)CCc1cn[nH]c1-3	?	?	–	?	18µM
CC(C)[C@@H]1C(=O)N(S(C)(=O)=O)[C@H]2CCN(C(=O)/C=C\CN3CCCCC3)[C@@H]12	·	·	·	33µM	?
Cn1c(=O)c2sccc2n2c(CCCC(=O)Nc3ccc(F)c(F)c3)nnc12	·	·	·	–	?
CCOC(=O)[C@@H]1CSCCS(=O)(=O)N1	–	–	–	12µM	18µM
Cc1ccc(C(C)C)c(OCCNCc2ccccc2)c1	–	–	?	?	20.6µM
CO[C@H]1CN(C)C(=O)c2cc(NC(=O)c3ccccc3)ccc2OC[C@H](C)NC[C@@H]1C	–	–	–	–	–
CCCNC(=O)c1cc(C2CCCN(C(=O)C3CC3)C2)on1 (stereo not drawn)	–	?	–	–	–
COC(=O)c1ccccc1S(=O)(=O)N(Cc1ccco1)Cc1cc2cc(OC)ccc2[nH]c1=O	–	–	–	?	18µM
CCc1nc2c(OCCOc3ccccc3)cccn2c1N(C)C(=O)c1ccc(C)cc1	–	–	–	?	?
COc1ccc(NC(=O)CN(C)C(=O)c2cc(C)on2)cc1	–	–	–	–	–
CN(CC(=O)Nc1ccccc1N1CCOCC1)S(=O)(=O)c1ccc(Cl)cc1	–	–	–	21µM	?
O=C(O)C1(O)C[C@@H](O)C(O)[C@H](O)C1 (stereo partly drawn)	–	–	–	–	?
O=C(Cc1cccs1)N1CCN(c2cccc(Cl)c2)CC1	–	–	–	–	–
CC(C)C(=O)Nc1ccc(C(=O)NNC(=S)NC(=O)c2cccs2)cc1	–	–	–	?	?
COC(=O)c1cc(S(=O)(=O)NCC2CCN(CCc3cccs3)CC2)c[nH]1	–	–	–	–	–
CCC(=NNC(=O)c1ccc2c(c1)nc(C)n2CC)c1cc(F)ccc1O	–	?	–	13µM	11.6µM
O=C(NC1CCN(C(=S)Nc2ccc(F)cc2)CC1)c1ccco1	–	–	–	–	–
O=C(CN(C1CC1)S(=O)(=O)c1ccc(S(=O)(=O)NC2CCCCC2)cc1)Nc1ccccc1	?	–	–	?	?
CCOc1ccccc1CNS(=O)(=O)c1cnc[nH]1	–	–	–	–	–
Cc1ccc(S(=O)(=O)c2ccc(Cl)cc2)cc1S(=O)(=O)N1CCN(C)CC1	–	–	–	14µM	?
O=C(NC1CC1)c1cccc(NC(=O)c2cnn(-c3ccccc3)n2)c1	–	–	–	23.1µM	16.4µM

Bioassay records as filed in PubChem BioAssay.
